According to the supplement of paper PMC10849652:
Of roughly 7,900 targets only a part is listed; those with a hit were picked by preference. About 0.6% of all pairs of compound and target were hits. A number with no mark means an inactive call.

Compound: C[C@H](C1=CC=C(C=C1)C(=O)NC2=C3C=CNC3=NC=C2)N
Assay: log2 fold change, soluble protein after heating vs DMSO (PISA); higher = thermal stabilisation; K562 cells, 10 uM, 30 min; active = over 0.2 and 3.5 SD of the protein, either way, in both replicates (recomputed)
Outline: (§1)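 Aliquots of K562 cells (2×10^6 cells/mL) treated with 10 μM compound for 30 min were heated for 3 min over 48°C-58°C. After pooling and extraction in PBS with 0.5% NP-40 at 4°C, soluble protein from a 21,000xg, 90 min spin was quantified by TMTpro 16plex LC-MS/MS with channel sums equalised. Thermal stability is expressed against control samples, from duplicates, as a log2 fold change.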

Chain of UniProt Q9UBQ6 (Q9UBQ6 whole entry, looked up): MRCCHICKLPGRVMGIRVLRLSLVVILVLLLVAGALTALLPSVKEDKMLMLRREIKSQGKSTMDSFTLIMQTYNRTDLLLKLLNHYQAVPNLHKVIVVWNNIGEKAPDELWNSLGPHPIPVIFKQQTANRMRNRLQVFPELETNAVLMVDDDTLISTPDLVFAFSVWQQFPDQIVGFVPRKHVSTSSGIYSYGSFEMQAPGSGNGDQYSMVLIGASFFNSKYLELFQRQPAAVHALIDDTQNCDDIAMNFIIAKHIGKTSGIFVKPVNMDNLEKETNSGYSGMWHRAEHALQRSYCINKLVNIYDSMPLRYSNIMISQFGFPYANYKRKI
Chain of UniProt Q96EV8 (Q96EV8 whole entry, looked up): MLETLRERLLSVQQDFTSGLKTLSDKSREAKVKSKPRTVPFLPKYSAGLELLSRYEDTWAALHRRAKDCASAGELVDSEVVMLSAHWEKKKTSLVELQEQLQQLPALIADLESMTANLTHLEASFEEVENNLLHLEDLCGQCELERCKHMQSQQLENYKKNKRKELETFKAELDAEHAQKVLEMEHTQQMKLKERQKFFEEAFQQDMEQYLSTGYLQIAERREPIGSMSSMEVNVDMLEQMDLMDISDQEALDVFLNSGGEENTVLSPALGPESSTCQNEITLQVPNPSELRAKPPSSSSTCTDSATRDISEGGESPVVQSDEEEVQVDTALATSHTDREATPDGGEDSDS
Chain of UniProt Q7L014 (Q7L014 whole entry, looked up): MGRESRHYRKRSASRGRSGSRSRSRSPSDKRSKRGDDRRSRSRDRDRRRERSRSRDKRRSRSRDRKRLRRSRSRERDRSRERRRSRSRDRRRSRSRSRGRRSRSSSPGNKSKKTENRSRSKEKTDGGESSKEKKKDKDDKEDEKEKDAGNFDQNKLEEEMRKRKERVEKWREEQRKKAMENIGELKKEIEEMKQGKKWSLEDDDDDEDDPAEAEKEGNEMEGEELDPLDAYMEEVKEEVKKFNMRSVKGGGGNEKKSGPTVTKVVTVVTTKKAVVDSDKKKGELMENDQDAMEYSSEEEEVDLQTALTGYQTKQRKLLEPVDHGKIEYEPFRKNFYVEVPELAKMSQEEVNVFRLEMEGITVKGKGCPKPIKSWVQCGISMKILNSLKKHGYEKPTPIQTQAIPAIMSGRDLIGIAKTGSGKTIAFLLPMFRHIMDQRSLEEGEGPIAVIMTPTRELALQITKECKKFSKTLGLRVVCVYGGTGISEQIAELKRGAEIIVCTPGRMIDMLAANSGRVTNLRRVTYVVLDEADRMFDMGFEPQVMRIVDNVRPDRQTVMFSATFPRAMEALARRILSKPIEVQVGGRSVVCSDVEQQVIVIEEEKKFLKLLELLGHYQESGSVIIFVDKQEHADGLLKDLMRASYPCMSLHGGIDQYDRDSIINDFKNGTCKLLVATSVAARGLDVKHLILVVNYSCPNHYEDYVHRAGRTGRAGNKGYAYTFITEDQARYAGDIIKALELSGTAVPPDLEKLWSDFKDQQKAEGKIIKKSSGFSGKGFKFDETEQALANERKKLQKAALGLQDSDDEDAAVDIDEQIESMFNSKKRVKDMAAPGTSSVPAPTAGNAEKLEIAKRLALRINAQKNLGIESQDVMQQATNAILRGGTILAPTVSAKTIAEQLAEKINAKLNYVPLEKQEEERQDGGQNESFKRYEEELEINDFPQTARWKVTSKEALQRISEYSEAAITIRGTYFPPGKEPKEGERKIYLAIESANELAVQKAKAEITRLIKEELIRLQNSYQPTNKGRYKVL
Chain of UniProt Q16531 (Q16531 whole entry, looked up): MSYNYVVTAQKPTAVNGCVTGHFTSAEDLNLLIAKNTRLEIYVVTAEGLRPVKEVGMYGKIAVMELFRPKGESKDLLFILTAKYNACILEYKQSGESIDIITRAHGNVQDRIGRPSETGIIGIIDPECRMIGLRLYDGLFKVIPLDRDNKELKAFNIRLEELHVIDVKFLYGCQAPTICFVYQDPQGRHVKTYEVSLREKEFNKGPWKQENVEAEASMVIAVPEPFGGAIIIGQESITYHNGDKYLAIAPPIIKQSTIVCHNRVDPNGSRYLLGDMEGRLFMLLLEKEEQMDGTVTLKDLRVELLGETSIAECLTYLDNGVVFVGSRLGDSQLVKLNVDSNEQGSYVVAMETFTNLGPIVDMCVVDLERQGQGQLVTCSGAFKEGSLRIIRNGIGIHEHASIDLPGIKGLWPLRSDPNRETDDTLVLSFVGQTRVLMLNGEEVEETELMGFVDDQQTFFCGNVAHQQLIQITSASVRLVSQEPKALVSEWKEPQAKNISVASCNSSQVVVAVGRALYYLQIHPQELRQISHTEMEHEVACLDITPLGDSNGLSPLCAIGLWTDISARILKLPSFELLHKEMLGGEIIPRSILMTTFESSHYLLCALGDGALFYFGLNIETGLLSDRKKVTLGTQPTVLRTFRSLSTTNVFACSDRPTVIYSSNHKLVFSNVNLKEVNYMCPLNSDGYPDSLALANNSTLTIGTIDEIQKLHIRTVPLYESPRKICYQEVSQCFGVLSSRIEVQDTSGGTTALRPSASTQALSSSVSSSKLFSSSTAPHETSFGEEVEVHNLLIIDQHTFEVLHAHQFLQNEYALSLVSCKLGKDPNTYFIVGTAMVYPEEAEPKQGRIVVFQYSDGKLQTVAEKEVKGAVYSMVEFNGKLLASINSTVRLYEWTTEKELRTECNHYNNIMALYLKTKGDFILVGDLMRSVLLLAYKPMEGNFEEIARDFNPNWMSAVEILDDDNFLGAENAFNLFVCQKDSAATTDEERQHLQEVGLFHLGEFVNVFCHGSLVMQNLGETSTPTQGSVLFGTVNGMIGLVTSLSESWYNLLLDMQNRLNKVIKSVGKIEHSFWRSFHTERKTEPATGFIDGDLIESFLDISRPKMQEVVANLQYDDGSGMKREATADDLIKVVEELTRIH
Chain of UniProt O60911 (O60911 whole entry, looked up): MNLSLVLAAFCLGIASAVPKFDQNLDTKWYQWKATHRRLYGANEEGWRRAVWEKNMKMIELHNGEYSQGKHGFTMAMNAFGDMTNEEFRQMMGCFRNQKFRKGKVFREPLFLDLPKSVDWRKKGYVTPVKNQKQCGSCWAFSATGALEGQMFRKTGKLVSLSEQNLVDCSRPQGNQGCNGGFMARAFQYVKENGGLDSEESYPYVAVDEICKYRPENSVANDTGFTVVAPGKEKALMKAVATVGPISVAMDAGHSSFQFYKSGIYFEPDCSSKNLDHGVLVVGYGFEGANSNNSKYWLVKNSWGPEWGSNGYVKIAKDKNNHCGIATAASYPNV
Chain of UniProt Q9BU89 (Q9BU89 whole entry, looked up): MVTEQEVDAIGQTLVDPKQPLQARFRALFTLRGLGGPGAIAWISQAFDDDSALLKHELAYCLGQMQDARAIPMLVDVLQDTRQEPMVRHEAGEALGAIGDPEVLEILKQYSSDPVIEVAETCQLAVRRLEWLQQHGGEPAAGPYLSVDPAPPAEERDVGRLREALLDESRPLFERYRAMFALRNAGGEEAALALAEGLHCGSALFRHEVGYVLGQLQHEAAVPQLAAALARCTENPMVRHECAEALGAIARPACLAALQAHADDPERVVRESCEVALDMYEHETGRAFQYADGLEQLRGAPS
Chain of UniProt P18074 (P18074 whole entry, looked up): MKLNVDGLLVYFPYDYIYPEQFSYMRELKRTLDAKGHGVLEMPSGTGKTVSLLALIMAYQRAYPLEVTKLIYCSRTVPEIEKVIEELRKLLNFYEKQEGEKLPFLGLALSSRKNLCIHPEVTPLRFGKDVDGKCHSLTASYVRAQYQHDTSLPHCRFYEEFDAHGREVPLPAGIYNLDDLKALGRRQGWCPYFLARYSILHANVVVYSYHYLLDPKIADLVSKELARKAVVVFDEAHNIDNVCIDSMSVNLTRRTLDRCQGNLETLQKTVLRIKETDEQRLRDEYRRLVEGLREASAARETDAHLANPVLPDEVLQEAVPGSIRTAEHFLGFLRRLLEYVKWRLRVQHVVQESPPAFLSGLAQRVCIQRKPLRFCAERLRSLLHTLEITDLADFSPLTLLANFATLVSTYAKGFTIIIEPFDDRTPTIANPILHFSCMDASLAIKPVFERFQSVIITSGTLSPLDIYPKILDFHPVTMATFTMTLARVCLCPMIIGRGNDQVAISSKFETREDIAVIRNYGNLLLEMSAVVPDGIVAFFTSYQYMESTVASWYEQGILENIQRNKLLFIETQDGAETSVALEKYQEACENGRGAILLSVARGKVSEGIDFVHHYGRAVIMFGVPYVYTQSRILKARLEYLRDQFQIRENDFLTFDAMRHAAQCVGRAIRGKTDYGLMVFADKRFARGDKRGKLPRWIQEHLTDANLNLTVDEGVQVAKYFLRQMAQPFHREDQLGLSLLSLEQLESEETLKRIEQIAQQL
Chain of UniProt O75071 (O75071 whole entry, looked up): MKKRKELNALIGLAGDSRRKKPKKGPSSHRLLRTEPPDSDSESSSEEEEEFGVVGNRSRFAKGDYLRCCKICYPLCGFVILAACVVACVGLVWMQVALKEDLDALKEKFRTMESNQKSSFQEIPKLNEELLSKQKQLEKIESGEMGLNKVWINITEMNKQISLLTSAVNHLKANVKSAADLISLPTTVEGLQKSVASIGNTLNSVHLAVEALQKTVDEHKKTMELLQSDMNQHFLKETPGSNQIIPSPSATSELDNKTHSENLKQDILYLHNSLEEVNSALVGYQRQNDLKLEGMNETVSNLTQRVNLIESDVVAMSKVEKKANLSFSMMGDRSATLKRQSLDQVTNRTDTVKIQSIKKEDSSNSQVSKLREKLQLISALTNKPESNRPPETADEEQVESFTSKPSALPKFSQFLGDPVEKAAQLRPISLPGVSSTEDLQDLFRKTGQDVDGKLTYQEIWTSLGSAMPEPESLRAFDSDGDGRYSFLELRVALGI
Chain of UniProt P50402 (P50402 whole entry, looked up): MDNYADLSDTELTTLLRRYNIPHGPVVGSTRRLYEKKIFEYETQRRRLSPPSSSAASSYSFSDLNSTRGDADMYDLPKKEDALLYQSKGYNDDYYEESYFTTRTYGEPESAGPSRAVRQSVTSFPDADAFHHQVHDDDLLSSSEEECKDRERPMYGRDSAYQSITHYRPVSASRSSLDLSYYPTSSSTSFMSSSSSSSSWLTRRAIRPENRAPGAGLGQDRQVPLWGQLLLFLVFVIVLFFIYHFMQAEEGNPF

Row | Target | log2 fold change
1 | DAG1 (UniProt Q14118) | 0.032
2 | DHX40 (UniProt Q8IX18) | 0.03
3 | EDC4 (UniProt Q6P2E9) | -0.092
4 | FAM118A (UniProt Q9NWS6) | 0.036
5 | DTNBP1 (UniProt Q96EV8) | -0.014
6 | DDX46 (UniProt Q7L014) | -0.025
7 | EED, A0A5F9ZI63 | 0.007
8 | FAM117A (UniProt Q9C073) | -0.132
9 | DNTTIP2 (UniProt Q5QJE6) | 0.268
10 | EEA1 (UniProt Q15075) | -0.046
11 | DBR1 (UniProt Q9UK59) | -0.014
12 | DOHH (UniProt Q9BU89) | -0.154
13 | CTSA (UniProt P10619) | -0.036
14 | DTYMK (UniProt P23919) | -0.022
15 | DAB2 (UniProt P98082) | -0.052
16 | EXTL2 (UniProt Q9UBQ6) | -0.227
17 | DDOST (UniProt P39656) | -0.055
18 | DDX39A (UniProt O00148) | 0.002
19 | DTWD1 (UniProt Q8N5C7) | 0.014

Row | Target | log2 fold change
20 | DHFR (UniProt P00374) | 0.239
21 | DPYSL2 (UniProt Q16555) | 0.023
22 | CTSV (UniProt O60911) | -0.01
23 | EFCAB14 (UniProt O75071) | 0.041
24 | CTNNB1 (UniProt P35222) | -0.102
25 | EIF4G1 isoform 8 (UniProt Q04637) | 0.109
26 | ERCC2 (UniProt P18074) | -0.013
27 | DPH5 isoform 5 (UniProt Q9H2P9) | -0.046
28 | ELOC (UniProt Q15369) | -0.07
29 | DNAH10 (UniProt Q8IVF4) | -0.055
30 | CUEDC2 (UniProt Q9H467) | -0.113
31 | FAM50A (UniProt Q14320) | -0.06
32 | DHCR7 (UniProt Q9UBM7) | 0.089
33 | DDB1 (UniProt Q16531) | -0.039
34 | EMD (UniProt P50402) | 0.018
35 | EHBP1L1 (UniProt Q8N3D4) | 0.012
36 | EHD2 (UniProt Q9NZN4) | -0.008
37 | DHCR24 (UniProt Q15392) | 0.056
38 | DCTN1 isoform 4 (UniProt Q14203) | 0.131

Compound: C[C@H](Nc1ncnc2nc[nH]c12)c1cc2cccc(Cl)c2c(=O)n1-c1ccccc1 [duvelisib]
Assay: as above
Outline: as §1

Row | Target | log2 fold change
39 | DAG1 (UniProt Q14118) | 0.116
40 | DHX40 (UniProt Q8IX18) | 0.005
41 | EDC4 (UniProt Q6P2E9) | 0.003
42 | FAM118A (UniProt Q9NWS6) | -0.006
43 | DTNBP1 (UniProt Q96EV8) | -0.012
44 | DDX46 (UniProt Q7L014) | 0.144
45 | EED, A0A5F9ZI63 | 0.014
46 | FAM117A (UniProt Q9C073) | -0.119
47 | DNTTIP2 (UniProt Q5QJE6) | -0.26
48 | EEA1 (UniProt Q15075) | 0.006
49 | DBR1 (UniProt Q9UK59) | -0.072
50 | DOHH (UniProt Q9BU89) | 0.055
51 | CTSA (UniProt P10619) | -0.039
52 | DTYMK (UniProt P23919) | 0.094
53 | DAB2 (UniProt P98082) | -0.021
54 | EXTL2 (UniProt Q9UBQ6) | -0.015
55 | DDOST (UniProt P39656) | -0.074
56 | DDX39A (UniProt O00148) | 0.051
57 | DTWD1 (UniProt Q8N5C7) | 0.015

Row | Target | log2 fold change
58 | DHFR (UniProt P00374) | 0.604 (active)
59 | DPYSL2 (UniProt Q16555) | 0.33
60 | CTSV (UniProt O60911) | -0.039
61 | EFCAB14 (UniProt O75071) | 0.006
62 | CTNNB1 (UniProt P35222) | 0.086
63 | EIF4G1 isoform 8 (UniProt Q04637) | -0.1
64 | ERCC2 (UniProt P18074) | -0.035
65 | DPH5 isoform 5 (UniProt Q9H2P9) | 0.077
66 | ELOC (UniProt Q15369) | 0.137
67 | DNAH10 (UniProt Q8IVF4) | 0.077
68 | CUEDC2 (UniProt Q9H467) | 0.048
69 | FAM50A (UniProt Q14320) | -0.03
70 | DHCR7 (UniProt Q9UBM7) | -0.029
71 | DDB1 (UniProt Q16531) | 0.02
72 | EMD (UniProt P50402) | -0.033
73 | EHBP1L1 (UniProt Q8N3D4) | 0.139
74 | EHD2 (UniProt Q9NZN4) | 0.048
75 | DHCR24 (UniProt Q15392) | 0.027
76 | DCTN1 isoform 4 (UniProt Q14203) | -0.045
